High-throughput results deposited in PubChem BioAssay by several laboratories.
Sampled rows, rich in hits. Any-hit rate of the full collection: about 4.6%.
tim10-1 inh = growth inhibitors of tim10-1 mutant yeast. S. cerevisiae tim10-1 ts strain growth, BacTiter-Glo, 24 h. inhibition, % at 20 µM. actives 2.2% (n = 330,000);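 active = inhibition of at least 40%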;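 also: mutant grown at 25 °C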
TIM10 inh = growth inhibitors of TIM10 yeast strain; S. cerevisiae TIM10 strain growth, BacTiter-Glo luminescence, 24 h; inhibition, % at 10 µM; actives 1.4% (n = 330,000); AID 463195;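 active = inhibition of 40% or more at the single tested concentration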;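 also: wild-type TIM10 isogenic control strain grown at permissive 25 °C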
NLRP3 yeast inh = blocks the NALP3 inflammasome reconstituted in yeast. Yeast reconstituted NLRP3/ASC/caspase-1, beta-gal luminescence, 24 h. inhibition, % at 10 µM. actives 0.39% (n = 330,000). AID 2825;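 active = inhibition of 50% or more; inactive = inhibition below 50%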
tim23-1 inh = inhibits growth of tim23-1 mutant yeast; S. cerevisiae tim23-1 growth, BacTiter-Glo luminescence, 24 h; inhibition, % at 20 µM; actives 1.3% (n = 330,000);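 active = growth inhibition of the mutant yeast at or above 50%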;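 also: temperature-sensitive mutant grown at 25 °C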
PfHsp90 yeast 2 = inhibits growth of yeast expressing Plasmodium falciparum Hsp90; inhibition, % at 9.4 µM; S. cerevisiae expressing PfHsp90, BacTiter-Glo ATP, 48 h; yeast lacking PDR1 and PDR3 efflux regulators; AID 504621; actives 0.32% (n = 310,000);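 active = every replicate shows inhibition above about 80%, whatever the replicate mean, limit read from the data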
SKKanGAS inh = inhibitors of SKKanGAS S. pyogenes growth in kanamycin (SK-promoter or general growth effect); BacTiter-Glo, 6 h; inhibition, % at 7.5 µM; actives 1.3% (n = 300,000);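 active = mean replicate score, as percent of positive control median, at least 50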;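 also: strain carries kanamycin resistance gene driven by streptokinase promoter and grows in 40 µg/ml kanamycin; loss of luminescence reflects streptokinase promoter inhibition or plain growth inhibition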
tim10-1 conf = confirmation of tim10-1 mutant yeast growth inhibitors; shares compounds with tim10-1 inh; S. cerevisiae tim10-1 ts strain growth, BacTiter-Glo, 24 h; inhibition, % at 20 µM; actives 56% (n = 7,400); AID 463213;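 active = inhibition of yeast growth at or above a set limit in either of two repeat tests at 20 µM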;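 also: tim10-1 mutant grown at permissive 25 °C to find synthetic lethal compounds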
Hits are given with their value; 0 = inactive; - = not tested or not shown.

SMILES | tim10-1 inh | TIM10 inh | NLRP3 yeast inh | tim23-1 inh | PfHsp90 yeast 2 | SKKanGAS inh | tim10-1 conf
Cn1c(=O)c2c(nc(SCC(=O)NCc3ccc4c(c3)OCO4)n2Cc2ccc(Cl)cc2)n(C)c1=O | 41 | 0 | 0 | 0 | - | 0 | 0
O=c1c2cnn(-c3ccccc3)c2nc(-c2ccco2)n1-c1ccccc1 | 0 | 0 | 0 | 0 | 0 | - | -
CCc1ccc(-c2cc3c(=O)n(CC(=O)N4CCCCCC4)nc(C)n3n2)cc1 | 0 | 0 | 0 | 0 | 0 | 0 | -
O=C(CCCOc1ccc(Cl)cc1Cl)N/N=C/c1ccc(Cl)cc1 | 0 | 0 | 0 | 0 | 0 | 0 | -
Cc1ccccc1NC(=O)CSc1nc(N)c2c3c(sc2n1)CSC(C)(C)C3 | 43 | 0 | 0 | 0 | 0 | 0 | 33
CC(C)CC(c1nnnn1Cc1ccc(F)cc1)N1CCC(C(N)=O)CC1 (stereo not drawn) | 0 | 0 | 0 | 0 | 0 | 0 | -
CC1(C)C(=O)N(CCN2CCC(C(=O)c3ccc(F)cc3)CC2)c2ccccc21 | 0 | 0 | 0 | 0 | 0 | - | -
COc1ccc(CN(Cc2ccccn2)S(=O)(=O)c2ccc(-n3cnnn3)cc2)cc1 | 40 | 0 | 0 | 0 | 0 | 0 | 0
COc1ccc(CNC(=O)C2CCN(S(=O)(=O)c3cccc4nonc34)CC2)cc1 | 0 | 0 | 0 | 0 | 0 | 0 | -
N=C1SCC(=O)N1c1ncc(Cc2ccccc2Cl)s1 | - | - | - | - | 0 | 0 | -
CCc1ccccc1N(CC)C(=O)C1CCN(c2ncnc3c2nc2n3CCCCC2)CC1 | 42 | 0 | 0 | 0 | 0 | 0 | 0
COc1ccc(C(c2nnnn2C2CCCC2)N2CCc3ccccc3C2)cc1OC (stereo not drawn) | - | - | - | - | 0 | 0 | -
CC1CCCC(NC(=O)Cn2cc(C(F)(F)F)cc(Cl)c2=O)C1C (stereo not drawn) | 0 | 0 | 0 | 0 | 0 | - | -
COc1ccc2c(c1[N+](=O)[O-])CCC/C2=N/OC(=O)c1cccc2ccccc12 | 0 | 0 | 0 | 0 | 0 | 0 | -
CCN(CC(=O)Nc1ccccc1C(F)(F)F)C(=O)c1ccc(-n2nc(C)c(CCC(=O)OC)c2C)cc1 | - | - | - | - | 0 | - | -
O=c1c2ccccc2nc2c3ccccc3c(NCCO)nn12 | 42 | 0 | 0 | 0 | 0 | 0 | 33
CN(C(=O)c1cccc(NC(=O)Cc2cccc([N+](=O)[O-])c2)c1)C1CC1 | 0 | 0 | 0 | 0 | 0 | - | -
CCn1c2ccccc2c2c3ncc4cccn4c3ccc21 | 49.1 | 0 | 0 | 0 | 0 | 0 | 29.9
c1coc(C2Nc3ccccc3C3OCCC23)c1 (stereo not drawn) | 0 | 0 | 0 | 0 | - | 0 | -
CN(C)CCCN1c2ccccc2Sc2ccc(C(F)(F)F)cc21 | 44 | 0 | 0 | 0 | 0 | 0 | 0
O=C(COC(=O)c1ccc(O)cc1O)NC12CC3CC(CC(C3)C1)C2 | 0 | 0 | 0 | 0 | 0 | - | -
Cn1c(=O)c2c(ncn2CC(=O)Nc2nccs2)n(C)c1=O | 0 | 0 | 0 | 0 | 0 | 0 | -
C=CCSC1=N/C(=C\c2cc(OCC)c(OC(C)=O)c([N+](=O)[O-])c2)C(=O)S1 | 42 | 0 | 0 | 0 | 0 | 0 | 0
CC1CCC(NC(=O)CN2C(=O)NC3(CCCCC3C)C2=O)CC1 (stereo not drawn) | 0 | 0 | 0 | 0 | - | - | -
O=C(N/N=C/c1ccccn1)c1cc(-c2ccc(Br)cc2)nc2ccccc12 | 44 | 0 | 0 | 0 | 106 | 107 | 0
SMILES | tim10-1 inh | TIM10 inh | NLRP3 yeast inh | tim23-1 inh | PfHsp90 yeast 2 | SKKanGAS inh | tim10-1 conf
Cc1cc(C)c(S(=O)(=O)c2ccccc2)c(OC(=O)c2c(Cl)cc(Cl)cc2Cl)n1 | 41 | 0 | 0 | 0 | 0 | 0 | 36
CN(C)S(=O)(=O)c1cccc2c1C(=O)c1ccccc1C2=O | 0 | 0 | 0 | 0 | 0 | 0 | -
Cc1nn(Cc2ccc(Cl)cc2Cl)c(C)c1NC(=O)C1C2CCC(O2)C1C(=O)O (stereo not drawn) | 41 | 0 | 0 | 0 | 0 | 0 | 0
Cc1[nH]c2ccc(C(=O)N3CCN(c4cccc(Cl)c4)CC3)cc2c1C | 56.0 | 0 | 0 | 0 | 93.0 | 0 | 0
O=C(CCC(=O)N1CCOCC1)NCc1cccc(C(F)(F)F)c1 | 0 | 0 | 0 | 0 | 0 | - | -
CCCn1c(=O)c(C(=O)OCC)c(O)c2cc(Br)ccc21 | 0 | 0 | 0 | 0 | 0 | 0 | -
CNC(=O)c1c(NC(=O)c2ccco2)sc2c1CCC2 | 41.2 | 0 | 0 | 0 | 0 | 0 | 0
CCOC(=O)c1cnc2oc3ccccc3n2c1=O | 0 | 0 | 0 | 0 | 0 | 0 | -
Clc1ccc(Cn2ncc3c(NCc4ccco4)ncnc32)c(Cl)c1 | 42 | 0 | 0 | 0 | - | 0 | 0
Brc1cccc(-c2nnc(SCc3ccon3)n2-c2ccccc2)c1 | 40.6 | 0 | 0 | 0 | 0 | 0 | 0
O=C(Nc1ccccc1)c1ccc(-c2ccccc2C(F)(F)F)o1 | 44 | 0 | 0 | 0 | 0 | - | 0
C/C(=N/NC(=O)c1cc2ccccc2cc1O)C1C(=O)c2ccccc2C1=O | 46.8 | 0 | 0 | 0 | 0 | 83.3 | 32.3
Cc1cc(C(F)F)n2nc(C(=O)Nc3sc4c(c3C#N)CCC4)nc2n1 | 42.1 | 0 | 0 | 0 | 0 | 0 | 35.0
CCCCCCCCNC(=O)/C(C#N)=C/c1ccc(SC)cc1 | 50 | 0 | 0 | 0 | 0 | 0 | 38
S=C(Nc1ccccc1)N1N=CCC1c1ccccc1 (stereo not drawn) | 46 | 0 | 0 | 0 | 0 | 0 | 0
COC(=O)[C@@H]1C(c2c(OC)cc(OC)cc2OC)=NO[C@H]1C(=O)OC | 0 | 0 | 0 | 0 | 0 | 0 | -
Cc1sc2nc(C3CC3)nc(SCC(=O)N3CCc4ccccc4C3)c2c1C | 0 | 0 | 0 | 0 | - | 0 | -
O=C(c1ccc2ncsc2c1)N1CCN(c2cccc(C(F)(F)F)c2)CC1 | 57.6 | 0 | 0 | 0 | 0 | - | 39.5
COC(=O)COc1ccc(-c2nccc(-c3ccccn3)n2)cc1 | 43 | 0 | 0 | 0 | 0 | 0 | 31
Cc1ccc(C)c(Cn2nc(-c3cc(C)ccc3C)ccc2=O)c1 | 0 | 0 | 0 | 0 | 0 | 0 | -
O=C(/C=C/c1cccc(Cl)c1)OCc1cn2cc(Cl)ccc2n1 | 43 | 0 | 0 | 0 | 0 | 0 | 0
O=S(=O)(NCc1nnc2ccccn12)c1ccc(Cl)cc1 | 0 | 0 | 0 | 0 | 0 | - | -
COc1ccc(Cn2c(-c3ccco3)nc3c(c(=O)c4ccccc4n3C)c2=O)cc1 | 0 | 0 | 0 | 0 | 0 | 0 | -
COc1ccc(NC(C)(C)c2nnnn2-c2c(C)cccc2C)cc1 | 40 | 0 | 0 | 0 | 0 | 0 | 32
COc1ccccc1N1C(=O)CC(Sc2n[nH]c(-c3cccc(C)c3)n2)C1=O (stereo not drawn) | 47 | 0 | 0 | 0 | 0 | 0 | 36
COc1ccc(C(C)=O)c(Oc2nc(CN3CCOCC3)nc3scc(-c4cccs4)c23)c1 | 40 | 0 | 0 | 0 | 0 | 0 | 0
[O-][n+]1cccc2c(Br)cc(Br)c(O)c21 | 49.0 | 0 | 0 | 0 | 106.5 | 76.1 | 0
